Screens as filed in PubChem.
An excerpt weighted towards active compounds, which were near 12% of everything screened.
Sfp PPTase inh: inhibitors of Bacillus subtilis Sfp phosphopantetheinyl transferase. Q9F4F7. Biochemical Sfp PPTase activity, qHTS. Potency, µM, for inactives: largest response in the series, negative = inhibition, most hits filed as inhibitors. actives 3.5% (n = 310,000);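 further: the enzyme is Sfp with the accession as filed and its product quenches rhodamine fluorescence; 0% = enzyme reaction without inhibitor and -100% = no enzyme wells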
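Sfp 15 nM + cpd, 15 min RT; start w/ rhodamine-CoA 5 uM, BHQ-2-YbbR 12.5 uM (final); 50 mM Hepes pH 7.6, 10 mM MgCl2, 0.01% NP-40, 0.01% BSA; read 525/598 nm at 0 and 30 min.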
TDP1 inh: TDP1 (human) enzyme inhibition. Q9NUW8. recombinant TDP1, AlphaScreen DNA substrate cleavage. Potency, µM (titrated, usually from 130 µM), inactives show at the top dose activity change, negative = inhibition, actives largely listed as inhibitors. actives 0.28% (n = 350,000); further: on the % scale 0 is the no-effect control and ±100 the full control effect; nearly all actives have a fitted effect of over 40% in size
Target sequence (Q9NUW8 whole entry, looked up): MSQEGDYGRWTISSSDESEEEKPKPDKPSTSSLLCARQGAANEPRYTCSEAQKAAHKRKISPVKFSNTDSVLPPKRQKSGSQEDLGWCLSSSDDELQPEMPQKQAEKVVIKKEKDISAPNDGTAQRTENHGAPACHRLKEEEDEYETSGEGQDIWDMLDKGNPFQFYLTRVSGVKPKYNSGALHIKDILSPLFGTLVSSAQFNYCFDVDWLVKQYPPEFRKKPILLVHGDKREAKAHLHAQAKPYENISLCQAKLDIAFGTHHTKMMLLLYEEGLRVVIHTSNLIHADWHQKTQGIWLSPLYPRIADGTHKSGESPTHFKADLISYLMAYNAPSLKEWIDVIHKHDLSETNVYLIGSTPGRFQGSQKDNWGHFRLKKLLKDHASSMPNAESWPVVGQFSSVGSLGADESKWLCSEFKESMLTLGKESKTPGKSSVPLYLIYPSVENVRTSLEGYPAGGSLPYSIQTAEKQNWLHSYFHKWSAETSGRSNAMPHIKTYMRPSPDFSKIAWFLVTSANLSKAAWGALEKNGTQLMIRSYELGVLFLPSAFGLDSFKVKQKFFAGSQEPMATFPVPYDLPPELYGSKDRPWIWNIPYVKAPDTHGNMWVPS
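Recombinant human Tdp1 (E. coli-expressed, 1 nM final) preincubated with compounds 15 min at room temperature, then 5'-biotin/3'-phosphotyrosine-FITC DNA substrate (15 nM final) added for 5 min. AlphaScreen beads (10 ug/ml final) added 10 min; cleavage lowers signal.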
HP1b chromo inh: inhibitors of HP1-beta chromodomain binding to methylated histone tails. P83916. actives 0.56% (n = 390,000). AlphaScreen HP1-beta / biotin-H3K9me3 peptide binding. Potency, µM (titrated, usually from 114 µM), for inactives: at the highest dose activity change, negative = inhibition, hits mostly inhibitors; further: nearly all actives have a fitted effect of over 70% in size
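HP1-beta protein (50 nM final) preincubated 30 min at room temperature with biotinylated H3(1-18)K9me3 peptide (50 nM) in PBS pH 7.4, 0.01% Tween-20, then compound added for 30 min. AlphaScreen streptavidin donor/nickel chelate acceptor beads (10 ug/mL final), 30 min dark, luminescence read.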
G9a inh: G9a (human) methyltransferase inhibition. actives 8.8% (n = 350,000). Potency, µM (titrated, usually from 102 µM), for inactives: at the top dose activity, negative = inhibition, actives largely listed as inhibitors. G9a H3K9 monomethylation, AlphaScreen, 2 h. Q96KQ7; further: on the % scale 0 is the no-effect control and ±100 the full control effect; nearly all actives have a fitted effect of over 75% in size
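AlphaScreen read-out: biotin-H3K9 peptide (500 nM) methylation by 20 nM enzyme with 20 uM SAM, 2 h at room temperature after 15 min compound preincubation; anti-monomethyl H3K9 antibody plus donor/acceptor beads, 10 min dark.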
JMJD2A Tudor: JMJD2A Tudor domain (human) inhibition | AlphaScreen JMJD2A-Tudor / H3K4me3 peptide binding | Potency, µM (doses to about 114 µM), inactives show at the highest dose activity change, negative = inhibition, usual class: inhibitors | actives 4.4% (n = 390,000) | AID 504339; further: on the % scale 0 is the no-effect control and ±100 the full control effect; nearly all actives have a fitted effect of over 50% in size
BAZ2B inh: blocks human BAZ2B | AlphaScreen BAZ2B-H3K14Ac peptide displacement | actives 4.4% (n = 360,000) | Q9UIF8 | Potency, µM (series often up to 114 µM), for inactives: at the highest dose activity change, negative = inhibition, usual class: inhibitors; further: on the % scale 0 is the no-effect control and ±100 the full control effect; nearly all actives have a fitted effect of over 60% in size
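Protein-peptide AlphaScreen: BAZ2B 50 nM, b-H3K14Ac 50 nM, 1x PBS pH 7.4 + 0.01% Tween-20. Preincubation 30 min RT; cpd 30 min RT (top 110 uM); beads 20 min RT, light-protected.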
* hit, by the source's call; [ ] = another dose, or the depositor's remark. The call rests on the fitted dose curve; in most records, active means well fitted curve in the direction sought with a large enough effect; inconclusive means small, poorly fitted or top-dose-only effect, or another doubt; inactive means no such curve, though single readings can be large; an effect the other way counts as inactive or inconclusive. Potency means the concentration at half of the fitted maximal effect.

How did COc1cccc(C2c3c(ncn(-c4ccccn4)c3=N)Oc3ccc4ccccc4c32)c1 (stereo unspecified) do in these assays?
TDP1 inh: 0%; JMJD2A Tudor: inconclusive

What do the screens show for `NC(=O)C1CCN(C(=O)CSc2ccsc2[N+](=O)[O-])CC1`?
Sfp PPTase inh: 9%; TDP1 inh: -12%; HP1b chromo inh: 23%; G9a inh: inconclusive; JMJD2A Tudor: -22%; BAZ2B inh: -21%

What do the screens show for `CCOc1ccc(C(=S)NC2CCCCC2)cc1`?
Sfp PPTase inh: 6%; TDP1 inh: 0%; HP1b chromo inh: -20%; G9a inh: 10µM*; JMJD2A Tudor: -9%; BAZ2B inh: -20%

Results for N#Cc1cccc(S(=O)(=O)NNC(=O)C23CC4CC(CC(C4)C2)C3)c1 ?
TDP1 inh: 0%; HP1b chromo inh: 39%; JMJD2A Tudor: -2%

What do the screens show for `Cc1ccc(S(=O)(=O)N2CCN(CC(=O)N/N=C/c3ccc(C)o3)CC2)cc1`?
Sfp PPTase inh: 15%; TDP1 inh: 6%; HP1b chromo inh: 19%; G9a inh: inconclusive; JMJD2A Tudor: -29%; BAZ2B inh: -3%

How did CCN1C=C(Cc2ccc(F)cc2)C2=C(C1)C(c1ccc(F)cc1)C(C#N)=C(N)O2 (stereo unspecified) do in these assays?
Sfp PPTase inh: 8%; TDP1 inh: 6%; HP1b chromo inh: -31%; G9a inh: inconclusive; JMJD2A Tudor: 50µM*; BAZ2B inh: inconclusive

How did C/C(=C\c1ccccc1)CN1CCC(C(=O)N2CCCCC2)CC1 do in these assays?
Sfp PPTase inh: -9%; TDP1 inh: -5%; HP1b chromo inh: inconclusive; G9a inh: inconclusive; JMJD2A Tudor: 7.9µM*; BAZ2B inh: inconclusive

Results for Cc1cccc(NC(=O)CC2C(=O)OCCN2Cc2ccccc2)c1 (stereo unspecified) ?
TDP1 inh: 3%; HP1b chromo inh: 46%; G9a inh: -7%[59 µM]; JMJD2A Tudor: -6%; BAZ2B inh: -3%

Results for COc1ccc(-c2cc(C(F)(F)F)n3nc(C(=O)Nc4sc5c(c4C(=O)OC(C)C)CCCC5)cc3n2)cc1OC ?
TDP1 inh: 3%; HP1b chromo inh: 19%; G9a inh: inconclusive; JMJD2A Tudor: -12%; BAZ2B inh: 9%

Results for COc1cc(C(=O)N/N=C/c2ccc(OC)c(CN3CCN(c4ccc(F)cc4)CC3)c2)ccc1O ?
Sfp PPTase inh: 2%; TDP1 inh: 3%; HP1b chromo inh: -14%; G9a inh: inconclusive; JMJD2A Tudor: 45µM*; BAZ2B inh: -70%

How did COc1ccc(C(=O)NNC(=S)NC(=O)c2ccc(OC)cc2)cc1 do in these assays?
Sfp PPTase inh: 9%; HP1b chromo inh: 54%; JMJD2A Tudor: -22%; BAZ2B inh: 2%

Results for O=C(Cn1nnc(-c2ccccc2)n1)c1ccccc1 ?
Sfp PPTase inh: 10%; TDP1 inh: -2%; HP1b chromo inh: 55%; G9a inh: 41%; JMJD2A Tudor: 11%; BAZ2B inh: 39%

Results for CCN(C(=O)CSc1nnc(Cn2nnc3ccccc32)o1)c1nc(C)cs1 ?
Sfp PPTase inh: 20µM*; TDP1 inh: 0%[56.1 µM]; HP1b chromo inh: -4%; G9a inh: inconclusive; JMJD2A Tudor: -3%; BAZ2B inh: 15%

Results for Cc1ccc(NC(=O)CN2CCCN(S(=O)(=O)c3ccc(Br)s3)CC2)cc1 ?
Sfp PPTase inh: -3%; TDP1 inh: 2%; HP1b chromo inh: 36%; G9a inh: 50µM*; JMJD2A Tudor: -21%; BAZ2B inh: -3%

Results for CCNc1oc(-c2ccc(OC)cc2)nc1S(=O)(=O)c1ccc(Br)cc1 ?
Sfp PPTase inh: 3%; TDP1 inh: 2%; HP1b chromo inh: 29%; G9a inh: 56µM*; JMJD2A Tudor: -19%; BAZ2B inh: -5%

How did COc1ccc2[nH]c(C(=O)N3CCc4ccccc4C3)c(C)c2c1 do in these assays?
Sfp PPTase inh: 8%; TDP1 inh: 5%; HP1b chromo inh: 25%; G9a inh: 12%; JMJD2A Tudor: -11%; BAZ2B inh: -33%
